From PubChem BioAssay AID1781 (National Center for Advancing Translational Sciences (NCATS), 2009)
Results filed as inconclusive are left out. Active and inactive are the calls of the source. The call rests on the fitted dose curve; in most records, active means well fitted curve in the direction sought with a large enough effect; inconclusive means small, poorly fitted or top-dose-only effect, or effect the other way, or another doubt; inactive means no such curve, though single readings can be large or run the other way.

The compounds below were run against Pyruvate kinase PKLR (Homo sapiens) (UniProt P30613) (assay: Confirmation Concentration-Response Assay for Activators of Human Liver Pyruvate Kinase). Settings: purified hPK-L, Kinase-Glo ATP luminescence, 1 h; series mostly up to 57.5 µM.
Chain of Pyruvate kinase PKLR (Homo sapiens) (P30613 whole entry, looked up): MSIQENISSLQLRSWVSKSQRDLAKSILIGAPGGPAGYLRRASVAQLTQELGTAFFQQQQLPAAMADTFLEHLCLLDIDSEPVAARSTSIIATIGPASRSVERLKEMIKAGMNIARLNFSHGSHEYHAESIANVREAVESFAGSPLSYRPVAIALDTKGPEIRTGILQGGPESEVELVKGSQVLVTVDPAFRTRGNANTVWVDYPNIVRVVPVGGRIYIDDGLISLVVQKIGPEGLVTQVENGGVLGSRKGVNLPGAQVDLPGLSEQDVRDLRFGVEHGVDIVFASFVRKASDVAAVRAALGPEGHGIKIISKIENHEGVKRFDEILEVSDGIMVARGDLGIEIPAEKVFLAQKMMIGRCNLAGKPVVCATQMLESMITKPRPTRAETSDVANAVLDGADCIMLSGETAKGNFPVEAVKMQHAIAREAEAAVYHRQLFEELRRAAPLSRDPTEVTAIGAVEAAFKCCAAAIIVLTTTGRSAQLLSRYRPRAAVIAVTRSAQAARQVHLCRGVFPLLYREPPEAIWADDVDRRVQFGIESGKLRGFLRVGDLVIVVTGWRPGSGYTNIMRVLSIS
From the text: Confirmatory assay NIH Chemical Genomics Center [NCGC] Matthew G. Vander Heiden, M.D., Ph.D. [Harvard Medical School, 77 Avenue Louis Pasteur, Boston, MA 02115] NCGC Assay Overview: Human pyruvate kinase liver (hPK-L) enzyme was supplied as a highly purified (>95% pure) preparation from Harvard Medical School and assayed for its ability to generate ATP from ADP using phosphoenolpyruvate (PEP) as a substrate. ATP generation was detected in a coupled reaction by luciferase-mediated luminescence, an ATP-dependent process. Pyruvate kinase substrates, PEP and ADP, were present in the assay at Km and approximately 10-fold below Km respectively. The enzyme was assayed at an intermediate level of activity to screen for both inhibitors and activators.
NCGC Assay Protocol Summary for L-isoform: Three uL of substrate mix (at r.t.) in assay buffer (50 mM Imidazole pH7.2, 50 mM KCl, 7 mM MgCl2, 0.01% Tween 20, 0.05% BSA) was dispensed into white solid bottom 1,536 well microtiter plates so that the final concentrations of substrates in the assay were 0.1 mM ADP and 0.5 mM PEP. 23 nL of compound were delivered by a pin tool and 1 uL of enzyme mix (final concentration of 0.1 nM) in assay buffer (4 degree Celsius) was added. Plates were incubated at room temperature for 1 hour. Two uL of detection mix (Kinase-Glo, Promega; at 4 degree Celsius protected from light) was added and luminescence read by a ViewLux (Perkin Elmer) at 1 second exposure/plate. Data were normalized to the uninhibited (row 31). Additionally, a no enzyme and 5-fold enzyme control was dispensed in row 32, split equally between the two conditions.

Question: How did the outcome turn out when `O=S(=O)(c1cccc(C(F)(F)F)c1)N1CCN(S(=O)(=O)c2ccc3c(c2)OCCO3)CC1` was run?
Answer: Its outcome is “inactive”.

Question: With `Cc1nc2ccc(S(=O)(=O)N3CCN(S(=O)(=O)c4c(F)cccc4F)CC3)cc2s1` as the compound, how does the outcome read?
Answer: Its outcome is “inactive”.

Question: `Cc1cc2c(s1)c1cnn(Cc3ccc(C)c(F)c3F)c(=O)c1n2C` was tested. Which outcome did it give?
Answer: Its outcome is “inactive”.

Question: Which outcome does the source give for `COC(=O)c1cc2c(s1)c1cnn(Cc3ccccc3F)c(=O)c1n2C` here?
Answer: Its outcome is “inactive”.

Question: Which outcome does the source give for `Cc1cc2c(s1)c1cnn(Cc3ccc(-c4ccccc4)cc3)c(=O)c1n2C` here?
Answer: Its outcome is “inactive”.

Question: How did the outcome turn out when `Cc1cc2c(s1)c1cnn(Cc3ccc(F)cc3)c(=O)c1n2C` was run?
Answer: Its outcome is “inactive”.

Question: `O=S(=O)(NC1CCC(NS(=O)(=O)c2c(F)cccc2F)CC1)c1ccc2c(c1)OCCO2` (stereo not given) was tested. Which outcome did it give?
Answer: The outcome was “inactive”.

Question: `Cc1cc2c(s1)c1cnn(Cc3ccccc3)c(=O)c1n2C` was tested. Which outcome did it give?
Answer: Its outcome is “inactive”.

Question: For `CC(=O)Nc1cc2c(s1)c1cnn(Cc3ccccc3F)c(=O)c1n2C`, which outcome is on record?
Answer: The outcome was “inactive”.

Question: How did the outcome turn out when `CC(C)c1cc2c(s1)c1cnn(Cc3ccccc3F)c(=O)c1n2C` was run?
Answer: Its outcome is “inactive”.

Question: With `COc1ccc(S(=O)(=O)N2CCN(S(=O)(=O)c3ccc4c(c3)OCCO4)CC2)cc1` as the compound, how does the outcome read?
Answer: Its outcome is “inactive”.

Question: `CSc1cc2c(s1)c1cnn(Cc3ccccc3F)c(=O)c1n2C` was tested. Which outcome did it give?
Answer: The outcome was “inactive”.

Question: With `CCCc1cc(F)c(S(=O)(=O)N2CCN(S(=O)(=O)c3ccc4c(c3)OCCO4)CC2)cc1F` as the compound, how does the outcome read?
Answer: The outcome was “inactive”.

Question: With `Cc1cc2c(s1)c1cnn(Cc3ccc(F)cc3F)c(=O)c1n2C` as the compound, how does the outcome read?
Answer: Its outcome is “inactive”.

Question: How did the outcome turn out when `CC(O)c1cc2c(s1)c1cnn(Cc3ccccc3F)c(=O)c1n2C` (stereo not given) was run?
Answer: The outcome was “inactive”.

Question: With `Cc1cc2c(s1)c1cnn(Cc3ccc(C(F)(F)F)cc3)c(=O)c1n2C` as the compound, how does the outcome read?
Answer: The outcome was “inactive”.

Question: Which outcome does the source give for `O=S(=O)(c1ccc2ccccc2c1)N1CCN(S(=O)(=O)c2c(F)cccc2F)CC1` here?
Answer: The outcome was “inactive”.

Question: How did the outcome turn out when `O=S(=O)(NCCCCCCNS(=O)(=O)c1c(F)cccc1F)c1ccc2c(c1)OCCO2` was run?
Answer: Its outcome is “inactive”.

Question: For `O=S(=O)(NCCNS(=O)(=O)c1c(F)cccc1F)c1ccc2c(c1)OCCO2`, which outcome is on record?
Answer: Its outcome is “inactive”.

Question: With `O=S(=O)(NC1CCN(S(=O)(=O)c2ccc3c(c2)OCCO3)CC1)c1c(F)cccc1F` as the compound, how does the outcome read?
Answer: Its outcome is “inactive”.

Question: With `Cc1cc2c(s1)c1cnn(Cc3ccc(C(F)(F)F)cc3F)c(=O)c1n2C` as the compound, how does the outcome read?
Answer: Its outcome is “inactive”.

Question: Which outcome does the source give for `O=S(=O)(c1c(F)cccc1F)N1CCN(S(=O)(=O)c2c(F)cccc2F)CC1` here?
Answer: The outcome was “inactive”.

Question: With `Cc1cc2[nH]c3c(=O)n(Cc4ccccc4F)ncc3c2s1` as the compound, how does the outcome read?
Answer: Its outcome is “inactive”.

Question: How did the outcome turn out when `Cc1cc2c(s1)c1cnn(Cc3ccc(Cl)cc3)c(=O)c1n2C` was run?
Answer: The outcome was “inactive”.

Question: With `Cc1cc2c(s1)c1cnn(Cc3cccc(F)c3)c(=O)c1n2C` as the compound, how does the outcome read?
Answer: Its outcome is “inactive”.

Question: Which outcome does the source give for `CCc1cc2c(s1)c1cnn(Cc3ccccc3F)c(=O)c1n2C` here?
Answer: Its outcome is “inactive”.

Question: Which outcome does the source give for `CCCCCn1ncc2c3sc(C)cc3n(C)c2c1=O` here?
Answer: The outcome was “inactive”.

Question: For `Cc1cc2c(s1)c1cnn(-c3ccccc3)c(=O)c1n2C`, which outcome is on record?
Answer: Its outcome is “inactive”.

Question: `Cn1c2ccsc2c2ncn(Cc3ccccc3F)c(=O)c21` was tested. Which outcome did it give?
Answer: The outcome was “inactive”.

Question: For `Cc1cc2c(s1)c1cnn(Cc3ccc(C(C)C)cc3)c(=O)c1n2C`, which outcome is on record?
Answer: Its outcome is “inactive”.

Question: For `O=S(=O)(NC1CCN(S(=O)(=O)c2c(F)cccc2F)C1)c1ccc2c(c1)OCCO2` (stereo not given), which outcome is on record?
Answer: Its outcome is “inactive”.

Question: With `Cc1cc2c(s1)c1cnn(Cc3ccccc3F)c(=O)c1n2C(C)C` as the compound, how does the outcome read?
Answer: The outcome was “inactive”.

Question: For `Cn1c2cc(CO)sc2c2cnn(Cc3ccccc3F)c(=O)c21`, which outcome is on record?
Answer: Its outcome is “inactive”.

Question: With `CC(=O)c1cc2c(s1)c1cnn(Cc3ccccc3F)c(=O)c1n2C` as the compound, how does the outcome read?
Answer: Its outcome is “inactive”.

Question: With `O=C(c1c(F)cccc1F)N1CCN(S(=O)(=O)c2ccc3c(c2)OCCO3)CC1` as the compound, how does the outcome read?
Answer: The outcome was “inactive”.
